# Measured values published in PubChem BioAssay (NCATS).
# The source made the active and inactive calls. Calls follow the shape of the full dose curve.
# Assay: Cell Proliferation Assay Versus the ED40515 IL2 Independent ATL cell lines (AID 1053194)
# Settings: ED40515 IL2-independent ATL cells
# Description: Adult T-cell leukemia (ATL) develops in individuals infected with human T-cell lymphotropic virus-1 (HTLV-1). Clinically, ATL is subclassified into four subtypes: smoldering, chronic, lymphomatous, and acute. Two autocrine loops (IL-2/IL-2Ralpha and IL-15/IL-15Ralpha) and one paracrine stimulation loop that involves IL-9 expression by ATL cells and IL-9Ralpha expression on monocytes are required to maintain viability and proliferation in the smoldering and chronic forms of the disease. These assays examined the differential response profiles for the MIPE library of approved and investigational drugs versus an IL2 dependent and independent matched ATL cell line, with the current submission examining the differential response profiles for drugs on an IL2 independent matched ATL cell line
# Plate log growing ED40515 -IL2 cells: 1000cells/ well in 5uL phenol red free RPMI +5% FBS +1x p/s, Glutamine using 1536 well white griener tissue culture plates and multidrop cassette acoustic dispensing Columns 1 and 3 DMSO Columns 2 and 4, 9.2 uM Bortezomib Incubate 48 hours for celltiter glo 37C with 5%CO2 and 95% humidity with low evaporation lids Dispense 3 uL per well of cell titer glo with multidrop Incubate for 15 minutes at RT Read on VL/2 using Luminesence Wheel (Filter A)
row,SMILES,Potency
1,Cc1ccccc1C(C(=O)NC1CCCC1)N(C(=O)Cn1cnc2ccccc21)c1cccc(F)c1 (stereo not given),20.9 µM (active)
2,COc1cc(Oc2ccnc3cc(OC)c(OC)cc23)ccc1NC(=O)NC(C)c1nccs1 (stereo not given),9.35 µM (active)
3,Nc1ncnc2nc(-c3ccc(N4CCOCC4)nc3)cc(-c3cccc(Br)c3)c12,29.6 µM (active)
4,CC(C)OC(=O)C1=CN(C(=O)c2ccc(F)c(F)c2)CC(C)(C)c2c1[nH]c1ccccc21,11.8 µM (active)
5,CC[C@@H](C)[C@H](NC(=O)[C@H](CC1CCCCC1)NC(=O)c1ccno1)C(=O)N1CCC2(CCc3ccccc32)CC1,10.5 µM (active)
6,CCN(CC)CCCC(C)Nc1nc(C)cc(Nc2ccc3nc(C)cc(N)c3c2)n1 (stereo not given),26.4 µM (active)
7,NC(=O)c1ccc(-c2nc(-c3ccc4c(c3)OCCO4)c(-c3ccccn3)[nH]2)cc1,20.9 µM (active)
8,OCCC#Cc1nc(-c2ccc(F)cc2)c(-c2ccncc2)n1CCCc1ccccc1,23.5 µM (active)
9,CC(C)(C)OC(=O)CN(Cc1ccc(Cl)cc1)Cc1ccc([N+](=O)[O-])s1,29.6 µM (active)
10,Cc1cc(Nc2nc(N[C@@H](C)c3ncc(F)cn3)ncc2Cl)n[nH]1,14.8 µM (active)
11,CC1(C)SCCN(S(=O)(=O)c2ccc(OCC#CCO)cc2)[C@@H]1C(=O)NO,37.2 µM (active)
12,Cc1cc2c(F)c(Oc3ncnn4cc(OC[C@@H](C)O)c(C)c34)ccc2[nH]1,1.05 µM (active)
13,CNC(=O)c1ccc(N2C(=S)N(c3ccc(C#N)c(C(F)(F)F)c3)C(=O)C2(C)C)cc1F,23.5 µM (active)
14,Nc1nccc(-c2ccc3noc(-c4ccc(Cl)cc4)c3c2)n1,18.7 µM (active)
15,C[C@@H]1C[C@H]2[C@@H]3CCC4=CC(=O)C=C[C@]4(C)C3(F)[C@@H](O)C[C@]2(C)[C@@]1(O)C(=O)CO (stereo not given in full),20.9 µM (active)
16,Cc1c(C)c2c(c(C)c1O)CCC(C)(COc1ccc(CC3SC(=O)NC3=O)cc1)O2 (stereo not given),37.2 µM (active)
17,CCOC(=O)N[C@@H]1CC[C@@H]2[C@@H](C1)C[C@H]1C(=O)O[C@H](C)[C@H]1[C@@H]2C=Cc1ccc(-c2cccc(F)c2)cn1,16.6 µM (active)
18,CNC(=O)c1ccc(C)c(-n2c(C)cc(OCc3ccc(F)cc3F)c(Br)c2=O)c1,26.4 µM (active)
19,S=C(NCc1ccc2c(c1)OCO2)N1CCN(c2ncnc3c2oc2ccccc23)CC1,3.32 µM (active)
20,C[C@@H]1CN(Cc2ccc(F)cc2)[C@@H](C)CN1C(=O)c1cc2c(C(=O)C(=O)N(C)C)cn(C)c2cc1Cl,37.2 µM (active)

row,SMILES,Potency
1,Cc1ccc2c(c1)C(=O)[C@@]1(O)CCN(c3ccccc3)C1=N2,13.2 µM (active)
2,CC1(C)CNc2cc(NC(=O)c3cccnc3NCc3ccncc3)ccc21,33.2 µM (active)
3,N#CC[C@H](C1CCCC1)n1cc(-c2ncnc3[nH]ccc23)cn1,20.9 µM (active)
4,COc1ccc(-c2ccc3c(N4CCOCC4)nc(N4C[C@@H](C)O[C@@H](C)C4)nc3n2)cc1CO,0.59 µM (active)
5,CCc1ccc(CCOc2ccc(CC3SC(=O)NC3=O)cc2)nc1 (stereo not given),23.5 µM (active)
6,CC(C)c1onc(-c2c(Cl)cccc2Cl)c1COc1ccc(/C=C/c2cccc(C(=O)O)c2)c(Cl)c1,33.2 µM (active)
7,CC(C)(Sc1ccc(CCN(CCCCC2CCCCC2)C(=O)NC2CCCCC2)cc1)C(=O)O,33.2 µM (active)
8,CCCn1c(=O)c2[nH]c(C34CC5CC3C[C@@H](C5)C4)nc2n(CCC)c1=O,18.7 µM (active)
9,CC(=O)NC(C)c1ccc(Oc2ccc(OC(C)C)cc2)cc1 (stereo not given),10.5 µM (active)
10,CCOc1cc(C=C2C(=O)N(c3ccccc3)N=C2C)cc(Cl)c1OCC(=O)OC,29.6 µM (active)
11,NC(=O)c1ccc(I)c([N+](=O)[O-])c1,16.6 µM (active)
12,CC(C)(N)C(=O)N[C@H](COCc1ccccc1)C(=O)N1CCC2(CC1)CN(S(C)(=O)=O)c1ccccc12,7.43 µM (active)
13,CCCc1nc2c(C)cc(-c3nc4ccccc4n3C)cc2n1Cc1ccc(-c2ccccc2C(=O)O)cc1,37.2 µM (active)
14,COc1cc(F)c(F)c(Nc2ccc(I)cc2F)c1NS(=O)(=O)C1(C[C@H](O)CO)CC1,26.4 µM (active)
15,COc1nc(-c2ccc3c(c2)OCO3)n(-c2ccc(NC(=O)CSc3ccccc3)cc2)n1,23.5 µM (active)
16,Cc1cccc(-c2nn(C(=S)Nc3ccccc3)cc2-c2ccnc3ccccc23)n1,26.4 µM (active)
17,O=C(NOC[C@H](O)CO)c1ccc(F)c(F)c1Nc1ccc(I)cc1F,33.2 µM (active)
18,COc1ccc(-c2c(-c3ccc(O)cc3O)n[nH]c2C)cc1,23.5 µM (active)
19,C[C@]12CC[C@H](O)CC1=CC[C@@H]1[C@H]2CC[C@]2(C)C(c3cccnc3)=CC[C@H]12,26.4 µM (active)
20,COc1ccc2nc(S(=O)Cc3ncc(C)c(OC)c3C)[nH]c2c1 (stereo not given),1.05 µM (active)
